# In PubChem BioAssay (NCATS):
# Several values for one entry are separate records, joined by “and”; a condition that tells them apart may be missing. Equal values may be shown once. Results filed as inconclusive are left out. A call without a number means that no potency is given here. Activity calls are given as the source filed them. Unless noted, calls come from the whole dose curve; as a rule, active = well fitted curve in either direction with a large enough effect (not every such curve was filed as active); inconclusive = small, poorly fitted or top-dose-only effect, or another doubt; inactive = flat fitted curve, though single readings scatter.
# Legend:
# [1] = AP1 Signaling Pathway (AID 357);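 note: ME-180 reporter cells stimulated with EGF at its EC50 level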
# Procedure, shortened: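 In this screen, ME-180 cells in Opti-MEM with 0.5% dialyzed FBS received EC50 EGF and compound titrations for 5 h. AP-1 reporter beta-lactamase was detected via CCF4 ratio, giving AC50 for positive and negative modulators.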
# [2] = biological target: Cytochrome P450 1A2 (Homo sapiens) (UniProt P05177); assay: p450-cyp1a2 (AID 410; calls by dose curve; note: potency is the fitted concentration of half-maximal effect)
# Chain of Cytochrome P450 1A2 (Homo sapiens) (P05177 whole entry, looked up): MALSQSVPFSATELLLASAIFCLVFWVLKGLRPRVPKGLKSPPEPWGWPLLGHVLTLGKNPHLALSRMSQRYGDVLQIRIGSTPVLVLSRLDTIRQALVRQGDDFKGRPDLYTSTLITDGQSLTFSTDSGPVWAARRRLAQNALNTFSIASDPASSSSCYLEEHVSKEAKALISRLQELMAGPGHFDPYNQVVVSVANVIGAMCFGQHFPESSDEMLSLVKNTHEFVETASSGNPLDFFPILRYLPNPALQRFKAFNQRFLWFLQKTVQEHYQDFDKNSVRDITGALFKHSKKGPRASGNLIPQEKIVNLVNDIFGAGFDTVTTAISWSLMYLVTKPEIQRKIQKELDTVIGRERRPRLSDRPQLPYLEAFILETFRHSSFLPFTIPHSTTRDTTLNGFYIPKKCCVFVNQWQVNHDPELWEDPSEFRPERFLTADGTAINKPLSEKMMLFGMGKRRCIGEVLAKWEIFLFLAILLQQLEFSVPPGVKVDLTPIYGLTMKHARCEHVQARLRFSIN
# Procedure, shortened: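 20nM CYP1A2, 100uM Luciferin-ME (=Km), 100mM KPO4; cpd 10 min RT; +NADPH regen, 60 min RT; stop/detect 20 min; luminescence. Normalized to furafylline 57 uM = full inhibition.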
# [3] = Stat Signaling Pathway (AID 446);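 note: ME-180 cervical cancer cells given 40 pM IL-6 alongside compound; SIE-controlled beta-lactamase reporter measured as 460/530 nm FRET emission ratio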
# Procedure, shortened: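 FRET read-out (405 nm excitation, 460/530 nm emission) of a beta-lactamase reporter under a STAT-inducible element in ME-180 cervical carcinoma cells. Cells with compound receive 40 pM IL-6 for 5 h. Values are normalised to AC90 stimulation and AC90 JAK-inhibitor controls.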
# [4] = biological target: Glucocorticoid receptor (Homo sapiens) (UniProt P04150); assay: GR-EFC Redistribution (AID 451; calls by dose curve; note: potency is the fitted concentration of half-maximal effect); conditions: CHO-K1 GR-EFC translocation, beta-gal luminescence, 2 h
# Chain of Glucocorticoid receptor (Homo sapiens) (P04150 whole entry, looked up, the tested form may be a part): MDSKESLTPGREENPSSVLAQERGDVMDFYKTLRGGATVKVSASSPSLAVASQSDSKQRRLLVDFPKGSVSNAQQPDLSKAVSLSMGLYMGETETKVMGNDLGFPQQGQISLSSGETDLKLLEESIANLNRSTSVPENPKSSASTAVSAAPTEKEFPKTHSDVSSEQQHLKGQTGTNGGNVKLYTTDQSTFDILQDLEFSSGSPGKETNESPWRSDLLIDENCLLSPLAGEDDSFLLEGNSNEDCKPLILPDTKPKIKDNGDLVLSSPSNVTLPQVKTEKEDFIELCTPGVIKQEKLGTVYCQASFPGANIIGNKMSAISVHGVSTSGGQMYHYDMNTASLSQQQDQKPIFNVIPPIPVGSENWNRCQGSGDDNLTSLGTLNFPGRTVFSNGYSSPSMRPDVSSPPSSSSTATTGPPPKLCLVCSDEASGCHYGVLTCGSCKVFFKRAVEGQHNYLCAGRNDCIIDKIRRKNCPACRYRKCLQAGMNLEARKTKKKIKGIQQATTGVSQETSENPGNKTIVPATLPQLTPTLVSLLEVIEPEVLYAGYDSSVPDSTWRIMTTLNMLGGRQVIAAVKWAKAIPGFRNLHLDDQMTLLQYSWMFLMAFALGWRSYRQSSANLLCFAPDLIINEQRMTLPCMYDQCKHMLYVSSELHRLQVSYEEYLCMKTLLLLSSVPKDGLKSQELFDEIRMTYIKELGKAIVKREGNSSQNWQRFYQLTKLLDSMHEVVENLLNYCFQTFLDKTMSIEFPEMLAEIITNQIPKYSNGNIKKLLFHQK
# Procedure, shortened: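 CHO-K1 cells stably expressing nuclear-localized β-gal enzyme acceptor and GR fused C-terminally to the enzyme donor fragment; ligand-driven nuclear translocation restores β-gal by complementation. Compounds titrated up to 46 uM final, 2 h at 37 °C; luminescence read.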
# [5] = biological target: Mitogen-activated protein kinase 10 (Mus musculus) (UniProt Q61831); assay: JNK3 AlphaScreen Assay (AID 530);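 note: kinase came from lysate of stimulated human HepG2 cells; signal reports phosphorylation of biotinylated GST-cJun 1-79 at Ser73 with 10 µM ATP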
# Procedure, shortened: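 Biotinylated GST-cJun(1-79) served as substrate for JNK3 in HepG2 lysates stimulated with IL-1beta and TNF-alpha. ATP was 10 uM final, pH 7.6. Ser73 phosphorylation was quantified by AlphaScreen (680 nm excitation).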
# [6] = biological target: 3',5'-cyclic-AMP phosphodiesterase 4B (Homo sapiens) (UniProt Q07343); assay: qHTS Assay for Inhibitors of PDE-IV (AID 607; active = well fitted activation curve with a large enough effect in the main read-out, with a control signal flat, not every such curve was filed as active)
# Chain of 3',5'-cyclic-AMP phosphodiesterase 4B (Homo sapiens) (Q07343 whole entry, looked up): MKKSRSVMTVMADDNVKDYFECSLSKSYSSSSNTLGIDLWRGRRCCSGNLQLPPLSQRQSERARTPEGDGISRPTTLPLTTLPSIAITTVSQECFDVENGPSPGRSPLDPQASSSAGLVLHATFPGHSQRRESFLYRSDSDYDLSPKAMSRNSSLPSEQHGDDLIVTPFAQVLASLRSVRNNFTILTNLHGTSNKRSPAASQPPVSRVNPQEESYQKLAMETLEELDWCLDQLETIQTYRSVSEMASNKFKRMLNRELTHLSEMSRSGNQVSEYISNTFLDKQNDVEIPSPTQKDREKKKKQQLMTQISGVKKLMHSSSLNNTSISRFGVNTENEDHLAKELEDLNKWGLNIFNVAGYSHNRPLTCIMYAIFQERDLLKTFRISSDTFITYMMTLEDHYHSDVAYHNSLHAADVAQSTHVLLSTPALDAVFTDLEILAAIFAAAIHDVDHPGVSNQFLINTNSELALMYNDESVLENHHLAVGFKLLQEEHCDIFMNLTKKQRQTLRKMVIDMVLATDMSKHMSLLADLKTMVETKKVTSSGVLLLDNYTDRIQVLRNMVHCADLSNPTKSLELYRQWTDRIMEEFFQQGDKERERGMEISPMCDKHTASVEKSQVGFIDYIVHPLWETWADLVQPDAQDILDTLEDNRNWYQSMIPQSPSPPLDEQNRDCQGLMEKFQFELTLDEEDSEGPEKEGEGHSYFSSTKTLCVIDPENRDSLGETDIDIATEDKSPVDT
# Procedure, shortened: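 Cell-based read-out of cAMP via a modified cyclic nucleotide-gated channel and membrane potential dye (535/590 nm) in HEK293 cells expressing PDE4 endogenously. Compounds tested up to 22.9 uM final; 100 uM RO 20-1724 reference.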
# [7] = biological target: Cytochrome P450 3A4 (Homo sapiens) (UniProt P08684); assay: qHTS Assay for Activators of Cytochrome P450 3A4 (AID 885; active = well fitted curve in the direction sought with a large enough effect; an effect the other way counts as inactive or inconclusive; note: nearly all actives have a fitted effect of over 65% in size; note: potency is the fitted concentration of half-maximal effect)
# Chain of Cytochrome P450 3A4 (Homo sapiens) (P08684 whole entry, looked up): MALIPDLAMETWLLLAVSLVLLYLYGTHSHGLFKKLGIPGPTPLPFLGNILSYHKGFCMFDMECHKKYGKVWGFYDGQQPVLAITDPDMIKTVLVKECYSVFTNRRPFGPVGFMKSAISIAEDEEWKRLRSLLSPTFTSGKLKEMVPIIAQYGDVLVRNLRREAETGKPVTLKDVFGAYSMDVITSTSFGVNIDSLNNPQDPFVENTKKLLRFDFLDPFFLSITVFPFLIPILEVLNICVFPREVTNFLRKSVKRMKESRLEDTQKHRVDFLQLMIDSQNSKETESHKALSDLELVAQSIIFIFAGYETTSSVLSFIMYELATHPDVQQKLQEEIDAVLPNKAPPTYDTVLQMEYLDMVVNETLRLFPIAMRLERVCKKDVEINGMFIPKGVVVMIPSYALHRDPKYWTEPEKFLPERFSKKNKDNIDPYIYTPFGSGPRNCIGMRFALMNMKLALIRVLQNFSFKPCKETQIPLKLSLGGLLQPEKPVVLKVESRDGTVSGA
# Procedure, shortened: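 Luminescent readout of luciferin formed from 25 uM Luciferin-PPXE (KM level) by 20 nM CYP3A4 in 200 mM KPO4, with 60 min NADPH-driven reaction at room temperature after 10 min compound exposure. Ketoconazole (57 uM) defined 100% inhibition.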
# [8] = biological target: Cytochrome P450 2D6 (Homo sapiens) (UniProt P10635); assay: qHTS Assay for Inhibitors and Substrates of Cytochrome P450 2D6 (AID 891; active = well fitted curve in the direction sought with a large enough effect; an effect the other way counts as inactive or inconclusive; note: nearly all actives have a fitted effect of over 60% in size; note: potency is the fitted concentration of half-maximal effect;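 for activity change, negative = inhibition: luciferin methyl ether substrate demethylated by CYP2D6 with NADPH regeneration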)
# Chain of Cytochrome P450 2D6 (Homo sapiens) (P10635 whole entry, looked up): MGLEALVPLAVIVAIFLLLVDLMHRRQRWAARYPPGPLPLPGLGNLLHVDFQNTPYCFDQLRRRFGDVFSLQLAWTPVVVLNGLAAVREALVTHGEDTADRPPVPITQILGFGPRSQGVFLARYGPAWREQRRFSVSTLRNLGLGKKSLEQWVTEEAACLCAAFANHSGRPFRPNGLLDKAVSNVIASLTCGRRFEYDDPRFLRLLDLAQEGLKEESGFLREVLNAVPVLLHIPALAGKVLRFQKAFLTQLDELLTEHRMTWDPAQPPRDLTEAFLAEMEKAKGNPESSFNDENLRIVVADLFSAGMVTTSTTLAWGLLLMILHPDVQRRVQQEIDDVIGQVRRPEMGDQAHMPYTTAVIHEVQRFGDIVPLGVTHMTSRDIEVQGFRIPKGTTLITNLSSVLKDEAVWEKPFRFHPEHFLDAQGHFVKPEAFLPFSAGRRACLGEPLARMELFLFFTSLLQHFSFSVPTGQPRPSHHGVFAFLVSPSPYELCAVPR
# Procedure, shortened: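 Luminescent read-out of luciferin formed by 5 nM human CYP2D6 demethylating 30 uM Luciferin-ME EGE (Km level) over 60 min at room temperature after NADPH regeneration addition. Data normalized to full inhibition by 1.43 uM quinidine.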
# [9] = Primary qHTS for small molecule stabilizers of the endoplasmic reticulum resident proteome: Secreted ER Calcium Modulated Protein (SERCaMP) assay (AID 1508630; active = well fitted curve in the direction sought with a large enough effect; an effect the other way counts as inactive or inconclusive)
# Procedure, shortened: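 The SH-SY5Y reporter protocol was run at 3 concentrations up to 38.3 uM (primary) or 11 concentrations (follow-up): 16 h compound, 100 nM thapsigargin for 4 h, then extracellular luciferase luminescence.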
# [10] = NFAT Signaling Pathway (AID 444); conditions: Jurkat NFAT-bla M1, carbachol, beta-lactamase ratio, 5 h;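 note: carbachol stimulus at about its EC50 of 1 µM final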
# Procedure, shortened: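 Jurkat cells carrying an NFAT-driven β-lactamase reporter and co-transfected muscarinic M1 receptor were treated with compound plus carbachol (1 uM final, an EC50 level) for 5 h at 37 °C. CCF4 loading followed for 1 h at RT; 460/530 nm ratio gave %activity.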
# [11] = biological target: Glucocorticoid receptor (Homo sapiens) (UniProt P04150); assay: GR-GFP Redistribution (AID 450;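 active = compounds whose dose series gives a full or clear partial fitted curve of increased nuclear translocation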; note: potency is the fitted concentration of half-maximal effect); conditions: U2OS GR-GFP nuclear translocation, laser cytometry, 2 h
# [12] = qHTS Assay for Lipid Storage Modulators (AID 1519; calls by dose curve); conditions: Drosophila S3 cells, BODIPY lipid droplet/cell ratio, laser cytometry, cells loaded with oleic acid
# Procedure, shortened: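 Cells seeded at 5,000 per well were treated with compounds over a concentration series and loaded with oleic acid (400 uM, as added). Lipid droplet fluorescence (488 nm excitation, 500-530 nm channel) was read by laser-scanning cytometry and normalized to 20 uM Triacsin C.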
# [13] = biological target: Ubiquitin carboxyl-terminal hydrolase 1 (Homo sapiens) (UniProt O94782); assay: Inhibitors of USP1/UAF1: Pilot qHTS (AID 504865; active = well fitted curve in the direction sought with a large enough effect; an effect the other way counts as inactive or inconclusive;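 note: rhodamine fluorescence freed from ubiquitin-rhodamine substrate followed over time; top concentration of the series differs between compounds; nearly all actives have a fitted effect of over 35% in size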)
# Chain of Ubiquitin carboxyl-terminal hydrolase 1 (Homo sapiens) (O94782 whole entry, looked up): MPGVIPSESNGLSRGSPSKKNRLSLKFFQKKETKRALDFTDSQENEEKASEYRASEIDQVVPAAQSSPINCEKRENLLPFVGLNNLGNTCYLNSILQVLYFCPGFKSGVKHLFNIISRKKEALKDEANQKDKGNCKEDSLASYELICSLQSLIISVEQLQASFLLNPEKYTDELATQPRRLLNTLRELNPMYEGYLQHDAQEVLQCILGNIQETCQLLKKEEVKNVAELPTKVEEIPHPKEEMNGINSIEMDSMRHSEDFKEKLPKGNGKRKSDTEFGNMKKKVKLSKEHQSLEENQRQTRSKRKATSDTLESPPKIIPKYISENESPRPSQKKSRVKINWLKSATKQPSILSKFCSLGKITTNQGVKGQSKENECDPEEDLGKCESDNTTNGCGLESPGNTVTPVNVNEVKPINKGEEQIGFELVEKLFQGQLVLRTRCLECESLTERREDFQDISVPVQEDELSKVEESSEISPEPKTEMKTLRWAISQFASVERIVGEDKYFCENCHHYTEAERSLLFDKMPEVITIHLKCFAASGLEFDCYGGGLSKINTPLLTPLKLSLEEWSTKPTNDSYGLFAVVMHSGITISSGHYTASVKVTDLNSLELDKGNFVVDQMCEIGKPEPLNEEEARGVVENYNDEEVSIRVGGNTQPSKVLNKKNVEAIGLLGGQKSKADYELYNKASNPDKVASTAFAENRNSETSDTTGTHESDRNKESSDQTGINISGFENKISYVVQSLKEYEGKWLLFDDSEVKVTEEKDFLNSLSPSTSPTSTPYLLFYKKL
# Procedure, shortened: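 Kinetic fluorescence assay: 1nM USP1/UAF1, 15 min compound preincubation, then 150nM Ub-Rho; 480/540 nm.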
# [14] = measured here: cell count channel max response
# [15] = measured here: lipid channel max response
compound,measurement,setting,value
O=C(Oc1ccccc1)N1CCC[C@@]2(CCN(C(c3ccccc3)c3ccccc3)C2)C1,outcome,[1],inactive
same,Potency,[2],25.1 µM (active)
same,outcome,[3],inactive
same,Potency,[4],> 46 µM (inactive)
same,outcome,[5],inactive
same,Potency,[6],inactive
same,Potency,[7],inactive
same,Potency,[8],5.01 µM (active)
same,outcome,[9],inactive
N#Cc1cccc(NC(=O)N2CC[C@@]3(CCCN(C(=O)Oc4ccccc4)C3)C2)c1,outcome,[1],inactive
same,"activity change, negative = inhibition",[10]; at 7.69 µM (top of the series),-14.8% (inactive)
same,outcome,[3],inactive
same,Potency,[4],> 46 µM (inactive)
same,outcome,[5],inactive
same,Potency,[6],inactive
same,Potency,[7],inactive
same,Potency,[8],inactive
same,outcome,[9],inactive
CC1=NCCc2c1[nH]c1cc(O)ccc21,Potency,[2],12.6 µM (active) and 25.1 µM (active)
same,"activity change, negative = inhibition",[10]; at 17.2 µM (top of the series),-14.7% (inactive)
same,outcome,[3],inactive
same,Potency,[11],> 20.6 µM (inactive) and > 46 µM (inactive)
same,Potency,[4],> 20.6 µM (inactive) and > 46 µM (inactive)
same,outcome,[5],inactive
same,Potency,[6],inactive
same,Potency,[7],inactive
same,"activity change, negative = inhibition",[12]; at 25.7 µM (top of the series),1.71% (inactive)
same,"activity change, negative = inhibition",[12]; at 57.5 µM (top of the series),18.3% (inactive)
same,max response,[12]; [14],2% and 2.42%
same,max response,[12]; [15],2.85% and 18.5%
same,Potency,[13],inactive
COc1ccc2cc1Oc1ccc(cc1)CC1c3cc(c(OC)cc3CCN1C)Oc1c(OC)c(OC)cc3c1C(C2)N(C)CC3 (configuration not stated),"activity change, negative = inhibition",[12]; at 57.5 µM (top of the series),6.58% (inactive)
same,max response,[12]; [14],-1.03%
same,max response,[12]; [15],6.79%
O=C(Oc1ccccc1)N1CCC2(CCN(Cc3ccncc3)CC2)CC1,outcome,[1],inactive
same,outcome,[3],inactive
same,Potency,[4],> 46 µM (inactive)
same,outcome,[5],inactive
same,Potency,[6],inactive
same,Potency,[7],inactive
same,outcome,[9],inactive
Clc1ccccc1-c1cncnc1NCCc1cnc[nH]1,outcome,[1],inactive
same,Potency,[2],1.58 µM (active)
same,outcome,[3],inactive
same,Potency,[11],> 46 µM (inactive)
same,Potency,[4],> 46 µM (inactive)
same,outcome,[5],inactive
same,Potency,[6],inactive
same,Potency,[7],inactive
same,Potency,[8],3.98 µM (active)
same,Potency,[13],inactive
same,outcome,[9],inactive
O=C(Oc1ccccc1)N1CCC2(CCCN(Cc3nccs3)C2)CC1,outcome,[1],inactive
same,Potency,[2],inactive
same,outcome,[3],inactive
same,Potency,[4],> 46 µM (inactive)
same,outcome,[5],inactive
same,Potency,[6],inactive
same,Potency,[7],inactive
same,Potency,[8],5.01 µM (active)
same,outcome,[9],inactive
O=C(Oc1ccccc1)N1CCC2(CC1)CCN(C(c1ccccc1)c1ccccc1)CC2,outcome,[1],inactive
same,"activity change, negative = inhibition",[10]; at 7.69 µM (top of the series),-0.91% (inactive)
same,outcome,[3],inactive
same,Potency,[4],> 46 µM (inactive)
same,outcome,[5],inactive
same,outcome,[9],inactive
O=C(Nc1ccccc1)N1CCCC2(CCN(C(=O)Oc3ccccc3)CC2)C1,outcome,[1],inactive
same,Potency,[2],25.1 µM (active)
same,outcome,[3],inactive
same,Potency,[4],> 46 µM (inactive)
same,Potency,[6],inactive
same,Potency,[7],inactive
same,outcome,[9],inactive
C=C(C)C1Cc2c(ccc3c(=O)c4c(oc23)COc2cc(OC)c(OC)cc2-4)O1 (configuration not stated),outcome,[9],inactive
COc1cc2occc2c2oc(=O)ccc12,Potency,[7],inactive
same,outcome,[9],inactive
O=C(Oc1ccccc1)N1CCC[C@@]2(CCN(Cc3cc(C(F)(F)F)cc(C(F)(F)F)c3)C2)C1,outcome,[3],inactive
same,Potency,[4],> 46 µM (inactive)
same,outcome,[5],inactive
same,Potency,[6],inactive
same,outcome,[9],inactive
O=C(Oc1ccccc1)N1CCC[C@@]2(CCN(Cc3ccccc3)C2)C1,outcome,[1],inactive
same,Potency,[2],15.8 µM (active)
same,outcome,[3],inactive
same,Potency,[4],> 46 µM (inactive)
same,outcome,[5],inactive
same,Potency,[6],inactive
same,Potency,[7],inactive
same,outcome,[9],inactive
O=C(Nc1ccccc1)N1CCC2(CC1)CCN(C(=O)Oc1ccccc1)CC2,outcome,[1],inactive
same,Potency,[2],inactive
same,"activity change, negative = inhibition",[10]; at 7.69 µM (top of the series),5.23% (inactive)
same,Potency,[4],> 46 µM (inactive)
same,outcome,[5],inactive
same,Potency,[6],inactive
same,Potency,[7],10 µM (active)
same,outcome,[9],inactive
NC(N)=NN=Cc1c(Cl)cccc1Cl,"activity change, negative = inhibition",[12]; at 25.7 µM (top of the series),-2.38% (inactive)
same,max response,[12]; [14],-4.82%
same,max response,[12]; [15],-7.49%
O=C(Oc1ccccc1)N1CCC2(CC1)CN(Cc1ccncc1)C2,outcome,[1],inactive
same,Potency,[2],10 µM (active)
same,outcome,[3],inactive
same,Potency,[4],> 46 µM (inactive)
same,outcome,[5],inactive
same,Potency,[6],inactive
same,Potency,[7],inactive
same,outcome,[9],inactive
NC(N)=N/N=C\c1c(Cl)cccc1Cl,"activity change, negative = inhibition",[12]; at 57.5 µM (top of the series),6.25% (inactive)
same,max response,[12]; [14],12.3%
same,max response,[12]; [15],22.6%
O=C(NC[C@@H]1CCCCN1)c1cc(OCC(F)(F)F)ccc1OCC(F)(F)F,"activity change, negative = inhibition",[12]; at 25.7 µM (top of the series),-0.787% (inactive)
same,max response,[12]; [14],-18.7%
same,max response,[12]; [15],-19.7%
CC(C)C[C@H]1C(=O)N2CCC[C@@H]2[C@]2(O)O[C@](NC(=O)[C@H]3C=C4c5cccc6[nH]c(Br)c(c56)C[C@H]4N(C)C3)(C(C)C)C(=O)N12,"activity change, negative = inhibition",[12]; at 25.7 µM (top of the series),-0.675% (inactive)
same,max response,[12]; [14],-7.2%
same,max response,[12]; [15],-5.42%
CC(C)CN1CCCC2(CCN(C(=O)Oc3ccccc3)CC2)C1,outcome,[1],inactive
same,outcome,[3],inactive
same,outcome,[5],inactive
same,Potency,[6],inactive
same,Potency,[7],inactive
same,outcome,[9],inactive
Cc1nnc2ccc(-c3cccc(C(F)(F)F)c3)nn12,Potency,[2],0.0794 µM (active)
same,Potency,[11],> 46 µM (inactive)
same,Potency,[4],> 46 µM (inactive)
same,outcome,[5],inactive
same,Potency,[6],inactive
same,Potency,[7],inactive
same,Potency,[13],inactive
same,outcome,[9],inactive
